Source: PubChem BioAssay
Sampled rows, rich in hits. Any-hit rate of the full collection: about 10%.
GLS inhibitor: qHTS for Inhibitors of Glutaminase (GLS); GLS enzymatic activity, qHTS titration; Potency, µM (titrated, usually from 45.5 µM), without a hit: top-dose activity change, negative = inhibition, usual class: inhibitors; 0.21% of 410,000 active; note: % is set by controls: 0 for no effect and ±100 for the full control effect
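Compounds were pin-transferred onto hKGA, after which L-glutamine (1 mM solution) and a detection mix of glutamate oxidase, HRP and Amplex Red were added. Initial and 30 min RT fluorescence reads were collected.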
JMJD2A Tudor inh: qHTS Assay for Inhibitors of JMJD2A-Tudor Domain; Potency, µM (titrated, usually from 114 µM), for inactives: at the top dose activity change, negative = inhibition, hits mostly inhibitors; 4.4% of 390,000 active; AlphaScreen JMJD2A-Tudor / H3K4me3 peptide binding; AID 504339, 2011; Lysine-specific demethylase 4A (Homo sapiens), O75164; note: % is set by controls: 0 for no effect and ±100 for the full control effect; nearly all actives have a fitted effect of over 50% in size
G9a inh: qHTS Assay for Inhibitors of Histone Lysine Methyltransferase G9a; G9a H3K9 monomethylation, AlphaScreen, 2 h; AID 504332, 2011; 8.8% of 350,000 active; Potency, µM (highest dose often 102 µM), inactives show top-dose activity, negative = inhibition, actives largely listed as inhibitors; note: % is set by controls: 0 for no effect and ±100 for the full control effect; nearly all actives have a fitted effect of over 75% in size
Target sequence (Q96KQ7 913-1193 limits assumed): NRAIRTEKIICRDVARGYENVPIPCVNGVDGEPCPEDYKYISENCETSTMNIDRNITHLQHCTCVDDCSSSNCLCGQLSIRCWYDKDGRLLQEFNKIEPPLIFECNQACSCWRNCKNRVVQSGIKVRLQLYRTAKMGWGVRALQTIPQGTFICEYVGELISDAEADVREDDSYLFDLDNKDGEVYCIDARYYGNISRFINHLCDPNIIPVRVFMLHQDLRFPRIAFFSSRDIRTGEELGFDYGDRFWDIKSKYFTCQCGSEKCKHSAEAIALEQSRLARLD
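AlphaScreen detection with an anti-monomethyl H3K9 antibody quantified product after a 2 h room-temperature reaction containing 500 nM biotinylated H3K9 peptide, 20 µM SAM and 20 nM enzyme, which had been preincubated 15 min with compound.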
BAZ2B block: qHTS Assay for Inhibitors of BAZ2B | 4.4% of 360,000 active | Bromodomain adjacent to zinc finger domain protein 2B (Homo sapiens), Q9UIF8 | AlphaScreen BAZ2B-H3K14Ac peptide displacement | AID 504333, 2011 | Potency, µM (doses to about 114 µM), for the others: at the highest dose activity change, negative = inhibition, most hits filed as inhibitors; note: % is set by controls: 0 for no effect and ±100 for the full control effect; nearly all actives have a fitted effect of over 60% in size
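AlphaScreen displacement: compounds (up to 110uM) incubated 30 min at room temperature with a preformed 50 nM BAZ2B/50 nM biotinylated H3K14Ac peptide complex in PBS pH 7.4 with Tween-20. Donor and acceptor beads at 10 ug/mL final added, 20 min light-protected before reading.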
L3MBTL1 inh: qHTS Assay for the Inhibitors of L3MBTL1. AlphaScreen L3MBTL1–H3K9me1 peptide binding. Lethal(3)malignant brain tumor-like protein 1 (Homo sapiens), Q9Y468. 0.66% of 230,000 active. Potency, µM (doses to about 57.1 µM), for inactives: at the highest dose activity, negative = inhibition, most hits filed as inhibitors; note: % is set by controls: 0 for no effect and ±100 for the full control effect; nearly all actives have a fitted effect of over 60% in size
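AlphaScreen assay: L3MBTL1 (50 nM final) was preincubated 30 min at room temperature with biotinylated H3(1-15)K9me1 peptide (75 nM final), then 30 min with library compounds; streptavidin donor and nickel chelate acceptor beads (10 ug/mL final) added, 30 min dark.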
HP1b binding inh: HTS for Inhibitors of HP1-beta Chromodomain Interactions with Methylated Histone Tails; AlphaScreen HP1-beta / biotin-H3K9me3 peptide binding; 0.56% of 390,000 active; Potency, µM (doses to about 114 µM), for inactives: at the highest dose activity change, negative = inhibition, most hits filed as inhibitors; Chromobox protein homolog 1 (Homo sapiens), P83916; note: nearly all actives have a fitted effect of over 70% in size
Target sequence (P83916 whole entry, looked up): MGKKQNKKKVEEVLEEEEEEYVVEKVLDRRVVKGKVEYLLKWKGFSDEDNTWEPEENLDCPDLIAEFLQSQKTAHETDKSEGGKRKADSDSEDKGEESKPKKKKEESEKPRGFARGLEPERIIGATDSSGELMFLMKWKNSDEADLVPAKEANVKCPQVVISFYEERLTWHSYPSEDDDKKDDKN
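Compound inhibition of the preformed complex between 50 nM HP1-beta and 50 nM biotinylated H3K9me3 peptide was read by AlphaScreen. Buffer was PBS pH 7.4 with 0.01% Tween-20. Incubations ran 30 min at room temperature, with 10 ug/mL donor/acceptor beads.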
Numbers without * were called inactive; u = inconclusive; x = not tested or not shown; ! = repeats disagree; [ ] = another dose, or the depositor's remark. Calls come from the whole dose curve; as a rule, active = well fitted curve in the direction sought with a large enough effect; inconclusive = small, poorly fitted or top-dose-only effect, or another doubt; inactive = no such curve, though single readings can be large; an effect the other way counts as inactive or inconclusive. Potency is the fitted concentration of half-maximal effect.

SMILES	GLS inhibitor	JMJD2A Tudor inh	G9a inh	BAZ2B block	L3MBTL1 inh	HP1b binding inh
c1cncc(C2Nc3cccc4cccc(c34)N2)c1	20%	u	11µM*!	u	x	u
O=C1C=CC(=O)C=C1	-13%	u	u	x	-27%	u
CC(=O)N[C@@H]1CCSC1=O	0%[20 µM]	x	6%[21.5 µM]	x	x	x
C[C@]12CC[C@@H]3c4ccc(O)c(O)c4CC[C@H]3[C@@H]1CC[C@@H]2O	u	8.9µM*	u	56µM*	x	16µM*
C=CCN1C(=O)NC(=O)/C(=C/c2ccc(OC)c(COc3ccc(NC(C)=O)cc3)c2)C1=O	-2%	-23%	x	-9%	2%	30%
CC(=O)N1CCN(c2ccc([N+](=O)[O-])cc2C=C2C(=O)NC(=O)NC2=O)CC1	8%	0%	40µM*	13%	8%	39%
CN(C)CCO	-7%	x	23%[59 µM]	x	x	x
CN(C)c1ccc(C=C2C(=O)NC(=S)NC2=O)cc1	116%	50µM*	x	x	x	-3%
COc1cccc(CNC(=O)CSc2ccc(-c3ccco3)nn2)c1	-8%	-23%	28µM*	u	x	21%
CC1(C)CC2CC(C)(CN2S(=O)(=O)c2cccc(C(=O)OCC(=O)NC(N)=O)c2)C1 (stereo not drawn)	1%	-6%	0%[0.501 µM]	-4%	2%	68%
CCn1c(O)c(C=NCc2ccccc2)c(=O)[nH]c1=S	8%	-21%	u	-19%	x	6%
CCN(CC)c1ccc(CN2CC=C(c3ccc(F)cc3)CC2)cc1	-7%	50µM*	45µM*	79µM*	x	45µM*
O=c1oc2ccccc2c(O)c1C(c1ccc([N+](=O)[O-])cc1)c1c(O)c2ccccc2oc1=O	u	u	40µM*	56µM*	u	1%
COc1ccccc1N1CCN(Cc2ccccc2)CC1	13%	20µM*	7%[0.501 µM]	35µM*	-1%[2.29 µM]	u
CO[C@H]1[C@@H](O)CC(OC2[C@@H](O)CC(OC3[C@@H](O)C[C@H](OC4CC[C@@]5(C)C(CCC6C5CC(O)[C@]5(C)[C@H](C7=CC(=O)OC7)CCC65O)C4)O[C@@H]3C)O[C@@H]2C)O[C@@H]1C (stereo partly drawn)	3%	x	10%[12.7 µM]	x	x	x
Cc1nc2ccccc2n1C1CCN(Cc2nnnn2CCc2ccccc2)CC1	-5%	u	50µM*	u	-3%	11%
Cc1cc(C)cc(N2C(=O)NC(=O)/C(=C/c3cccn3-c3ccc(Cl)cc3)C2=O)c1	-3%	-3%	32µM*	-10%	-8%	41%
Cc1ccccc1-n1c(O)c(/C=N/Nc2nc3c(c(=O)n(C)c(=O)n3C)n2C)c(=O)[nH]c1=S	28%	u	u	u	-11%	3%
CC1=NN=C(c2ccc(N)cc2)c2cc3c(cc2C1)OCO3	5%	u	7.5µM*!	u	-4%	23%
C[N+]12CCC(CC1)C(C(O)(c1ccccc1)c1cccs1)C2 (stereo not drawn)	-1%	-31%	14µM*	0%	5%	15%
O=C(Cn1c(=O)n(CC2CCC(C(=O)NCCc3ccccc3)CC2)c(=O)c2ccccc21)Nc1cccc(F)c1 (stereo not drawn)	-1%	56µM*	-6%[59 µM]	-1%	x	11%
COc1ccc(OCC(=O)N2CCN(CCc3ccncc3)CC2)cc1	-12%	-5%	-11%[59 µM]	-16%	x	42%
COC(=O)C1=C(C(=O)OC)SC2(S1)C(C(=O)OC)=C(C(=O)OC)Sc1c2ssc1=O	-21%	40µM*	x	x	x	16µM*
CCc1nn2c(=O)cc(N3CCN(C)CC3)nc2s1	x	-18%	x	x	x	x
O=C(/C=C/c1ccc(Cl)cc1)NC(=S)N1C[C@H]2C[C@H](C1)c1cccc(=O)n1C2	4%	-21%	18µM*	-34%	3%	5%
SMILES	GLS inhibitor	JMJD2A Tudor inh	G9a inh	BAZ2B block	L3MBTL1 inh	HP1b binding inh
CCCCCCCCCC(=O)O[C@H]1CC[C@H]2[C@@H]3CCC4=CC(=O)CC[C@@H]4[C@H]3CC[C@]12C	-1%	x	40%[59 µM]	x	x	x
S=C(SSC(=S)N1CCCCC1)N1CCCCC1	13%	x	x	x	x	x
CCN1C[C@]2(COC)CC[C@H](O)[C@@]34[C@@H]5C[C@H]6[C@@H](OC)[C@H]5[C@](O)(C[C@@H]6OC)[C@@](O)([C@@H](OC)[C@H]23)[C@@H]14	x	x	22%[21.5 µM]	x	x	x
CN1CC(C(=O)c2ccc([N+](=O)[O-])cc2)C(c2ccc(Cl)cc2)C1 (stereo not drawn)	-13%	45µM*	21%[2.33 µM]	u	x	u
COc1ccc(OC)c([C@H](O)[C@H](C)N)c1	x	x	19%[21.5 µM]	x	x	x
NCCc1ccccn1	x	x	-2%[59 µM]	x	x	x
COc1ccc2[nH]c(C)c(CCNCc3cn(C)c4ccccc34)c2c1	22%	3.2µM*	7.1µM*	18µM*	u	-60%
O=C1NC(=O)N(Cc2ccccc2)C(=O)/C1=C/N1CCCc2ccccc21	7%	u	7.9µM*	u	u	7%
CCOC(=O)c1c(C)n(Cc2ccco2)c2c1cc(O)c1ccccc12	15%	-18%	16µM*	-11%	x	7%
CC(=O)O[C@H]1C[C@H](O[C@H]2[C@@H](O)CC(O[C@H]3[C@@H](O)C[C@H](O[C@H]4CC[C@@]5(C)[C@H](CC[C@@H]6[C@@H]5CC[C@]5(C)[C@@H](C7=CC(=O)OC7)CC[C@]65O)C4)O[C@@H]3C)O[C@@H]2C)O[C@H](C)[C@H]1O[C@@H]1O[C@H](CO)[C@@H](O)[C@H](O)[C@H]1O (stereo partly drawn)	0%	x	-6%[12.7 µM]	x	x	x
CNCCc1c(C)n[nH]c1C	9%	-9%	u	0%	-1%	20%
CC(=O)C1CCC2C3CCC4CC(O)CCC4(C)C3CC(O)C12C (stereo not drawn)	x	x	-45%[2.33 µM]	x	x	x
COc1cc(/C=C/c2nc3ccccc3c(=O)n2-c2ccc(O)cc2)ccc1O	-12%	u	-15%	u	x	-10%
CCCCn1c(O)c(C(C)=NCCN2CCCCC2)c(=O)[nH]c1=O	19%	-20%	28µM*	-2%	-8%	16%
CCCN1CCC[C@@H]2Cc3cn[nH]c3C[C@H]21	x	x	-3%[59 µM]	x	x	x
C=C(C)[C@H]1O[C@H]2CC[C@@]3(C)[C@@](O)(CC[C@H]4[C@@H]5OC(C)(C)[C@H]6C[C@@H]7C(=C)Cc8c(Cl)cc9[nH]c(c5c9c8[C@@]76O)[C@@]43C)[C@]23O[C@@H]3[C@H]1O	x	x	13%[59 µM]	x	x	x
O=C1NC(=O)N(c2ccc(Cl)cc2)C(=O)/C1=C\c1ccc(Sc2nc3ccccc3[nH]2)o1	-21%	10µM*	3.2µM*	28µM*	u	40µM*
Cc1ccc(C(=O)Nc2ccc(S(=O)(=O)N3CCC(c4nc5ccccc5s4)CC3)cc2)cc1	2%	-13%	-28%[59 µM]	u	x	34%
O=C(O)C(Cc1cnc[nH]1)NS(=O)(=O)c1ccc(Cl)cc1 (stereo not drawn)	-12%	-3%	u	-9%	12%	37%
Cc1ncc(C[n+]2csc(CCOP(=O)(O)O)c2C)c(N)n1	3%	x	u	x	x	x
CCCCCCCCCC[Si](C)(C)CCC(=O)NC(Cc1ccc(C)cc1)c1ccccc1 (stereo not drawn)	x	x	43%[59 µM]	x	x	x
